Reference: PubChem BioAssay AID1029 (Sanford-Burnham Center for Chemical Genomics, 2008)
Screen size: about 110,000 compounds; about 80 (0.07%) were called active.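 How the source made its calls: active means inhibition above the mean of the plate negative controls plus 5 SD (cut at about 13% in these data); inactive means the rest.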 The list comes from a sample in which actives are over-represented; it also holds similar structures and randomly drawn compounds.

Assay: blockers of IgG-bead uptake by macrophages – imaging, J774A.1 cells, IgG beads, primary screen (AID 1029);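 further: phagocytic index as fraction of beads internalized from green versus red external bead signal; plate controls were DMSO negative control for no effect and cytochalasin-D positive control for full effect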
Details: J774A.1 macrophage IgG-bead phagocytosis, at 5 µM, hits give high values

Question: With `O=C(NC1CCN(Cc2ccccc2)CC1)c1c(F)cccc1F` as the compound, how does the inhibition read?
Answer: 2.58% (inactive)

Question: With `COc1ccc(NC(=S)NCc2cccs2)c(OC)c1` as the compound, how does the inhibition read?
Answer: 0.55% (inactive)

Question: For `Cc1ccc(C2=NN(C(=O)CSc3nc(N)cc(N)n3)C(c3ccco3)C2)cc1` (centres undefined), which inhibition is on record?
Answer: -1.98% (inactive)

Question: With `Cc1nc2ccccc2nc(C)c1=NOCc1ccc(Cl)cc1Cl` as the compound, how does the inhibition read?
Answer: -8.1% (inactive)

Question: With `O=[N+]([O-])c1cccc(C2=NCCS2)c1` as the compound, how does the inhibition read?
Answer: 0.05% (inactive)

Question: With `CCCOC(=O)c1ccc(N2C(=O)c3ccccc3C2=O)cc1` as the compound, how does the inhibition read?
Answer: -13.4% (inactive)

Question: Which inhibition does the source give for `CCCc1nc(SCC(=O)Nc2ccc(S(=O)(=O)N(C)C)cc2)c2ccccc2n1` here?
Answer: -8.66% (inactive)

Question: Which inhibition does the source give for `COc1cc(/C=C/C(=O)N2c3ccccc3Sc3ccc(C(F)(F)F)cc32)cc(OC)c1OC` here?
Answer: -3.45% (inactive)

Question: With `CC(=O)Nc1ccc(S(=O)(=O)NC2(C(F)(F)F)C(=O)Nc3c2c(=O)[nH]c(=O)n3Cc2ccccc2)cc1` (centres undefined) as the compound, how does the inhibition read?
Answer: -1.92% (inactive)

Question: With `O=C(NNC(=O)c1cc2c(s1)CCCC2)c1ccccc1` as the compound, how does the inhibition read?
Answer: -4.32% (inactive)

Question: With `CCS(=O)(=O)N1Cc2ccccc2CC1C(=O)Nc1nc2ccc(F)cc2s1` (centres undefined) as the compound, how does the inhibition read?
Answer: 7.2% (inactive)

Question: Which inhibition does the source give for `COCC(=O)Nc1cc(C(=O)OC)cc(C(=O)OC)c1` here?
Answer: -2.4% (inactive)

Question: With `COc1ccc(OCc2cn3c(C)cc(C)nc3n2)cc1` as the compound, how does the inhibition read?
Answer: -0.34% (inactive)

Question: With `COc1ccc(OCC(=O)Nc2cc(C)c(Cl)cc2OC)c([N+](=O)[O-])c1` as the compound, how does the inhibition read?
Answer: -2.85% (inactive)

Question: For `Cc1ccc(C(=O)Oc2coc(CSc3nnc(NC(=O)c4cccs4)s3)cc2=O)cc1C`, which inhibition is on record?
Answer: -0.5% (inactive)

Question: With `C/C(=N\NC(=O)c1ccc(CSc2nc(C)cc(C)n2)cc1)C1CCCCC1` as the compound, how does the inhibition read?
Answer: -4.86% (inactive)

Question: Which inhibition does the source give for `O=C(Nc1ccccc1Cc1ccccc1)c1ccc2c(c1)SC1=NS(=O)(=O)CCN12` here?
Answer: -3.83% (inactive)

Question: With `O=C(CN1CCc2ccccc21)NC(c1ccccc1)c1ccccc1` as the compound, how does the inhibition read?
Answer: -5.11% (inactive)

Question: Which inhibition does the source give for `COc1cc(NC(=O)Nc2ccc(C)cc2)cc([N+](=O)[O-])c1` here?
Answer: -5.65% (inactive)

Question: Which inhibition does the source give for `CCOC(=O)/C(=N\Nc1cc(Cl)ccc1Cl)N1CCN(C)CC1` here?
Answer: -4.83% (inactive)

Question: With `S=C(NCC1COc2ccccc2O1)Nc1ccc(Br)cc1` (centres undefined) as the compound, how does the inhibition read?
Answer: -5.67% (inactive)

Question: With `COc1ccccc1-c1nnc(NC(=O)c2ccc3ncsc3c2)o1` as the compound, how does the inhibition read?
Answer: -6.06% (inactive)

Question: Which inhibition does the source give for `S=C(NCCc1ccccc1)NCC1CCCO1` (centres undefined) here?
Answer: 2.03% (inactive)

Question: Which inhibition does the source give for `COc1ccc2c(CC(=O)OCC(=O)Nc3ccccc3[N+](=O)[O-])coc2c1` here?
Answer: -0.7% (inactive)

Question: Which inhibition does the source give for `COc1cccc(NC(=S)NCc2ccco2)c1` here?
Answer: -4.01% (inactive)

Question: Which inhibition does the source give for `CCc1ccc(C2N3CC4([N+](=O)[O-])CN2CC([N+](=O)[O-])(C3)C4(C)C)cc1` (centres undefined) here?
Answer: -13.9% (inactive)

Question: Which inhibition does the source give for `CC1=C[C@H]2Cc3cc(C)cc(C)c3S(=O)(=O)[C@@H]2C=C1` here?
Answer: -2.51% (inactive)

Question: Which inhibition does the source give for `Cc1ccc(/C=C/C(=O)Nc2cc(S(=O)(=O)N3CCCCCC3)ccc2OCC(F)(F)F)o1` here?
Answer: -12.4% (inactive)

Question: Which inhibition does the source give for `COc1ccc(S(=O)(=O)NC(C)C)cc1C(=O)NC1CCCCC1` here?
Answer: -3.85% (inactive)

Question: Which inhibition does the source give for `CC(C)(C)C(=O)NC(NC(=S)Nc1ccc(S(N)(=O)=O)cc1)C(Cl)(Cl)Cl` (centres undefined) here?
Answer: -10.5% (inactive)

Question: Which inhibition does the source give for `CCCn1c(=O)c2c(C(F)(F)F)cc(-c3cccs3)nc2n(CCC)c1=O` here?
Answer: 1.31% (inactive)

Question: For `COC(=O)c1ccccc1NC(=S)NC(=O)c1ccccc1F`, which inhibition is on record?
Answer: -2.31% (inactive)

Question: With `COCCNc1cc(NCCOC)c([N+](=O)[O-])cc1[N+](=O)[O-]` as the compound, how does the inhibition read?
Answer: -0.9% (inactive)

Question: Which inhibition does the source give for `CCc1cccc(NC(=O)CCC(=O)O)c1` here?
Answer: -2.13% (inactive)

Question: Which inhibition does the source give for `O=C1CCCC(O)=C1N=Nc1ccc2ncsc2c1` here?
Answer: 105% [artifact] (active)

Question: With `Cc1scc(C(=O)NNC(=S)NCc2ccccc2)c1C` as the compound, how does the inhibition read?
Answer: -4.2% (inactive)

Question: Which inhibition does the source give for `COc1ccc(C(=O)CSc2nnc(NC(=O)C3CC(=O)N(c4cccc(OC)c4)C3)s2)cc1` (centres undefined) here?
Answer: 6.45% (inactive)

Question: For `Cc1ccccc1N(C(=O)Cc1cccs1)C(C(=O)NC1CCCCC1)c1cn(C)nc1C` (centres undefined), which inhibition is on record?
Answer: -10.4% (inactive)

Question: For `COCCNC(=S)N/N=C/c1c(C)[nH]c2ccccc12`, which inhibition is on record?
Answer: -8.64% (inactive)

Question: Which inhibition does the source give for `COc1ccc(C)cc1NC(=O)C(OC(=O)c1cccc(S(=O)(=O)N(C)c2ccccc2)c1)c1ccccc1` (centres undefined) here?
Answer: -5.86% (inactive)

Question: For `COc1ccccc1OCc1ccc(C(=O)N2CCN(C)CC2)o1`, which inhibition is on record?
Answer: 0.11% (inactive)

Question: With `C=CCc1ccccc1OCC(=O)N/N=C/c1ccccc1OCC` as the compound, how does the inhibition read?
Answer: 1.26% (inactive)

Question: Which inhibition does the source give for `O=C(CN1CCSCC1)N/N=C/c1ccc(F)cc1` here?
Answer: -0.8% (inactive)

Question: With `O=C(Cn1cc(C(F)(F)F)ccc1=O)N/N=C/c1ccc(Cl)cc1Cl` as the compound, how does the inhibition read?
Answer: -1.82% (inactive)

Question: For `CC1=C(C)CC(C(=O)NNC(=O)c2csc3c2CCC(C(C)(C)C)C3)C(C(=O)O)C1` (centres undefined), which inhibition is on record?
Answer: -3.56% (inactive)

Question: Which inhibition does the source give for `CCOc1ccc(Oc2nc(C)cc(OC)n2)nn1` here?
Answer: -0.15% (inactive)

Question: For `O=C(NC(=O)N1CCOCC1)c1ccccc1`, which inhibition is on record?
Answer: -2.51% (inactive)

Question: Which inhibition does the source give for `CO/N=C(\N)c1ccc([N+](=O)[O-])cc1` here?
Answer: -3.92% (inactive)

Question: For `CCCCCNC(=O)c1cccnc1SCC(=O)Nc1ccccc1OC`, which inhibition is on record?
Answer: -7.81% (inactive)

Question: With `Cc1cc(NCc2ccco2)n2c(nc3ccccc32)c1C#N` as the compound, how does the inhibition read?
Answer: -1.3% (inactive)

Question: Which inhibition does the source give for `Cc1cccc(NC(=S)N(CCN(C)C)C(C)c2ccco2)c1` (centres undefined) here?
Answer: -6.2% (inactive)

Question: With `COc1ccc(Cc2nnc(N/N=C/c3ccccc3O)[nH]c2=O)cc1OC` as the compound, how does the inhibition read?
Answer: -6.04% (inactive)

Question: With `CCC(=O)/C=C1\Sc2ccccc2N1CC` as the compound, how does the inhibition read?
Answer: -1.58% (inactive)

Question: With `O=C1NC(c2ccccc2)CCC1(Cl)Cl` (centres undefined) as the compound, how does the inhibition read?
Answer: 2.89% (inactive)

Question: Which inhibition does the source give for `COc1ccc2nc(Nc3nc(-c4cc5ccccc5oc4=O)cs3)sc2c1` here?
Answer: 0.77% (inactive)

Question: Which inhibition does the source give for `O=c1cc(CSc2ccccn2)nc(N2CCN(c3ccccc3)CC2)[nH]1` here?
Answer: -1.3% (inactive)

Question: For `CNC(=S)N/N=C/c1ccc(OCc2ccccc2)c(Br)c1`, which inhibition is on record?
Answer: -0.67% (inactive)

Question: With `Cc1cccc(C)c1NC(=O)CSc1ccc([N+](=O)[O-])cn1` as the compound, how does the inhibition read?
Answer: -2.92% (inactive)

Question: For `COC(=O)c1ccccc1NS(=O)(=O)c1ccc2[nH]c(=O)[nH]c2c1`, which inhibition is on record?
Answer: -2.75% (inactive)
